This is an account of results in PubChem BioAssay (NCI).

About 83,000 compounds went through this panel and 20% of them were active in at least one assay; those are over-represented in the sample as a whole.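 How to read the values: 0–100, growth inhibition (40 = 60% inhibited); 0, no net growth; -100 to 0, cell death (-40 = 40% of starting cells died; -100 = all dead).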 A number with no mark means an inactive call. Activity calls are given as the source filed them. How the source made its calls: active means growth percent below 10; inactive means the rest.

What all share (assay): NCI-60 one-dose screen, 48 h (100 = growth as untreated, 0 = no growth, -100 = all killed)
Holding throughout (conditions): 10 µM unless noted

Assay [1] relates to NCI-H23 lung.
In assay [2] the test system is NCI-H226 lung.
In assay [3] the test system is NCI-H322M lung.
In assay [4] the test system is HOP-62 NSCLC.
Assay [5] deals with NCI-H460 lung.
For assay [6], the system named is HOP-92 NSCLC.
Assay [7] deals with NCI-H522 lung.
In assay [8] the test system is A549/ATCC NSCLC.
Assay [9] deals with 786-0 renal.
In assay [10] the test system is COLO 205 colon.

With `CCOC(=O)c1c(NCC(=O)Nc2cccc([N+](=O)[O-])c2)sc(C(C)=O)c1C`, the growth in assay [1] is -40.7% (active); in assay [2], -61.3% (active); in [3] it was 95%; in assay [4], 7.61% (active); in assay [5], -29% (active); in assay [6], -24.7% (active). For the same compound, the growth in [7] was -32% (active); in assay [8] it was -13.5% (active); in [9], -15% (active); in assay [10], -42.9% (active).

As for `COc1ccc(/C=N/NC(=O)CSc2nc(-c3cnccn3)cc(-c3cccs3)c2C#N)cc1OC`, the growth is 66.6% in assay [1]; 47% in assay [2]; 91.9% in [3]; 77.1% in assay [4]; 56.2% in assay [5]; 37.8% in [6]. For the same compound, the growth in assay [7] is 76.5%; in assay [8] it was 74.8%; in [9], 53.1%; in assay [10] it was 107%.

For the compound `Cc1ccc2c(n1)C(=O)C(Cl)=C(Nc1ccc(C(F)(F)F)cc1)C2=O`, the growth in assay [1] was 68.5%; in [2] it was 89.5%; in [3], 107%; in [4], 97.2%; in assay [5], 101%; in assay [6] it was 71.3%. Moreover, the growth in assay [7] is -18.8% (active); in assay [8], 102%; in assay [9], 34%; in assay [10], 16.7%.

Take `CCN(CC)c1ccc(/C=N/NC(=O)c2ccc(NS(C)(=O)=O)cc2)c(O)c1`: the growth was 23.3% in [1]; 39.3% in [2]; 25.2% in assay [3]; 13.2% in assay [4]; 3.18% (active) in assay [5]; 38.9% in [6]. The growth in assay [7] is 12.5%; in assay [8], 12.3%; in assay [9], 1.77% (active); in assay [10] it was 5.67% (active).

With `COC(=O)CCCNCCCn1ccc2cc(NCc3cccc(-c4ccccc4)c3C)ccc21`, the growth was 61.9% in assay [1]; 69.7% in [2]; 97.6% in assay [3]; 81.9% in assay [4]; 81.8% in [5]; 22.3% in [6]. Also, the growth is 91.7% in assay [7], 84.9% in assay [8], 74.2% in assay [9] and 64.4% in assay [10].

Regarding `Cc1ccc(-c2nc(SCC(=O)c3ccccc3)nc(Nc3ccc(S(N)(=O)=O)cc3)c2C#N)cc1`, the growth was 34.5% in assay [1]; 71.4% in assay [2]; 99.5% in assay [3]; 26.2% in [4]; 65.2% in [5]; 37.6% in assay [6]. Further, the growth in [7] is 87.1%; in assay [8], 87.4%; in assay [9], 46.3%; in assay [10], 101%.

In the case of `CC(Nc1ncnc2ccc(-c3cnc(N)nc3)cc12)c1ccccc1` (stereo not given), the growth was 50.3% in [1]; 20.6% in [2]; 2.74% (active) in assay [3]; 31.2% in [4]; 35.1% in assay [5]; -0.545% (active) in [6]. The growth was 11.9% in assay [7], 32.7% in [8], 23.7% in [9] and 49.6% in assay [10].

For `CCN(CC)S(=O)(=O)c1ccc(-c2nc(C(Cl)Cl)nc3cc(C)nn23)cc1`, the growth was 14.6% in assay [1]; 69.7% in assay [2]; 57.1% in assay [3]; 5.6% (active) in [4]; 8.65% (active) in [5]; -5.03% (active) in assay [6]. The growth in assay [7] is 56%; in assay [8], 0.55% (active); in [9], 92.5%; in assay [10] it was -18.7% (active).

Turning to `NS(=O)(=O)c1ccc(Nc2nc(Nc3ccccc3)nc(N3N=C(c4ccc(Cl)cc4)CC3c3ccc(Cl)cc3)n2)cc1` (stereo not given), the growth in assay [1] was 54.8%; in assay [2] it was 55.1%; in [3], 64.5%; in assay [4], 75.8%; in assay [5] it was 20.1%; in [6], 75%. Further, the growth in assay [7] is 83.6%; in assay [8], 66.7%; in assay [9], 65.8%; in assay [10], 8.73% (active).

With `O=C1Nc2ccccc2/C1=C/c1ccc(OCC(=O)c2ccccc2)cc1`, the growth in [1] was 101%; in assay [2], 89%; in [3] it was 98%; in [4], 99.7%; in assay [5], 102%; in assay [6], 97.1%. The growth was 104% in assay [7], 99.5% in assay [8], 107% in assay [9] and 117% in assay [10].

Take `N#CC1=C2NCCCNc3oc(nc3C#N)Cc3ccccc3CC(=N1)O2`: the growth in [1] was 90.7%; in assay [2], 92.3%; in [3], 94.5%; in assay [4] it was 97.8%; in [5] it was 96.8%; in assay [6], 94.9%. Further, the growth in assay [7] is 97.1%; in assay [8], 98.3%; in assay [9], 95%; in [10] it was 88.1%.

Take `Cc1ccc(S(=O)(=O)c2nc(-c3ccc(F)cc3)oc2S(C)(=O)=O)cc1`: the growth in [1] was 71.2%; in [2], 83.6%; in assay [3], 95.9%; in [4], 99.8%; in assay [5], 101%; in assay [6] it was 63%. In addition, the growth in [7] is 61%; in [8], 96.4%; in assay [9] it was 80.6%; in [10], 95.1%.

`CCOC(=O)c1c(NC(=O)c2ccc(C(F)(F)F)cc2)sc2c(CN3CCN(C)CC3)c(O)ccc12`: the growth in assay [1] is 56.4%; in assay [2], -6.63% (active); in assay [3], 10.2%; in [4], -78.6% (active); in assay [5] it was -70.7% (active); in assay [6], 24.2%. The growth in assay [7] is -21.3% (active); in [8], -74.8% (active); in assay [9], -93.6% (active); in assay [10], -67.5% (active).

In the case of `Cn1c(SCC(=O)c2ccc(F)cc2)nc2ccccc2c1=O`, the growth is 84.5% in assay [1]; 93% in assay [2]; 99.8% in [3]; 93.6% in [4]; 101% in assay [5]; 61.3% in assay [6]. Moreover, the growth is 83.9% in assay [7], 104% in [8], 96.8% in assay [9] and 123% in assay [10].
